From the antibiotic and cytotoxicity screens of Wong et al. (2023) come the findings set out here.

Out of some 39,000 compounds screened, about 1,500 (3.8%) were called active. This is one part of a sample in which actives are shown more often than they occur.

This assay has as its system HSkMC (human skeletal muscle cells). The assay is described as follows: cytotoxicity call (relative viability < 0.9). The following applies: 10 µM.
As for `CCCCCCc1nc(CCCc2cc3c(c(CCCCCC)n2)[Si](C(C)C)(C(C)C)O[C@H]3c2ccccc2)cc2c1[Si](C(C)C)(C(C)C)O[C@H]2c1ccccc1`, the cytotoxicity call was “inactive”.

Regarding `C[C@H]1CN([C@@H](C)CO)C(=O)c2cccc(NC(=O)Nc3ccc(F)cc3)c2O[C@@H]1CN(C)Cc1ccc(-c2ccccc2)cc1`, the cytotoxicity call is “inactive”.

Regarding `CCC(=O)N1CCN(c2ccc(-n3c(=O)ccc4cnc5ccc(-c6cnc7ccccc7c6)cc5c43)cc2C(F)(F)F)CC1`, the cytotoxicity call is “active”.

As to `CC(=O)OCC(=O)C1(O)CCC2C3CCC4=CC(=O)C=CC4(C)C3(F)C(O)CC21C` (configuration not stated), the cytotoxicity call is “inactive”.

For the molecule `CCOC(=O)c1cn2cn[nH]c2nc1=O`, the cytotoxicity call is “inactive”.

In the case of `COc1ccccc1N1CCN(CC(O)COc2cccc3ccccc23)CC1` (configuration not stated), the cytotoxicity call is “inactive”.

For `O=C(CCCCCNC(=O)OCc1ccc(CN(C(=O)Nc2ccccc2)[C@@H](Cc2ccccc2)Cn2cc(-c3ccccn3)nn2)cc1)NO`, the cytotoxicity call is “inactive”.

For the molecule `C[C@@H]1CCCCO[C@H](CN(C)Cc2ccc(C(=O)O)cc2)[C@H](C)CN([C@H](C)CO)C(=O)c2cc(NC(=O)Nc3ccc(C(F)(F)F)cc3)ccc2O1`, the cytotoxicity call was “inactive”.

As to `Cc1noc(C)c1NC(=O)N(C)C[C@@H]1Oc2ccc(NC(=O)Cn3cnnn3)cc2C(=O)N([C@@H](C)CO)C[C@@H]1C`, the cytotoxicity call is “inactive”.

Take `CC(C)NC(=O)N(C)C[C@H]1Oc2ccc(NC(=O)c3ccncc3)cc2CC(=O)N([C@H](C)CO)C[C@H]1C`: the cytotoxicity call was “inactive”.

As for `O=C(C[C@@H]1CC=CC[C@H](NC(=O)OCC2c3ccccc3-c3ccccc32)C(=O)O[C@@H](c2ccccc2)CNC1=O)N[C@@H](CO)Cc1ccccc1`, the cytotoxicity call was “active”.

Take `Cc1c(-c2c(-c3ccc(F)o3)sc3ncnc(O[C@H](Cc4ccccc4OCc4ccnn4CC(F)(F)F)C(=O)O)c23)ccc(OCCN2CCN(C)CC2)c1Cl`: the cytotoxicity call is “active”.

Take `OC[C@@H]1CC[C@@H]2O[C@H](CCc3ccc(C#Cc4ccccc4)cc3)[C@@H](n3cc(-c4ccccc4)nn3)C[C@@H]2O1`: the cytotoxicity call is “active”.

Take `CO[C@@H]1CN(C)C(=O)c2ccc(NC(=O)Nc3cccc(F)c3)cc2OC[C@@H](C)N(C(=O)Nc2c(C)noc2C)C[C@@H]1C`: the cytotoxicity call is “inactive”.

`O=C1C=CC(=O)N1c1ccc(O)cc1`: the cytotoxicity call was “active”.

`C[C@@H]1CCCCO[C@H](CN(C)Cc2ccc3c(c2)OCO3)[C@@H](C)CN([C@@H](C)CO)C(=O)c2cc(NC(=O)Nc3ccc(C(F)(F)F)cc3)ccc2O1`: the cytotoxicity call is “active”.

In the case of `COc1ccccc1CNC(=O)C[C@@H]1C[C@@H]2c3cc(NC(=O)Nc4ccc(C(F)(F)F)cc4)ccc3O[C@@H]2[C@@H](CO)O1`, the cytotoxicity call was “inactive”.

Consider `Cn1nnc2c1CCN(C(=O)CS(C)(=O)=O)[C@@H]2COCC1CC1`, for which the cytotoxicity call is “inactive”.

As for `C[C@H]1CCCCO[C@H](CN(C)Cc2ccncc2)[C@@H](C)CN([C@@H](C)CO)C(=O)c2cc(NS(=O)(=O)c3ccc(Cl)cc3)ccc2O1`, the cytotoxicity call was “inactive”.

For the molecule `C=CCOC(=O)[C@@H]1[C@H]2C(=O)O[C@H](c3ccccc3)[C@H](c3ccccc3)N2[C@H](c2ccc(OCCOC(=O)[C@H]3C[C@H]4C(=O)N5CCC[C@H]5C(=O)N4[C@H]3c3ccc(O)cc3)cc2)[C@@]12C(=O)Nc1ccc(I)cc12`, the cytotoxicity call was “inactive”.

As for `Cc1[nH]c(=O)[nH]c(=O)c1S(=O)(=O)N1CCN(c2ccccc2)CC1`, the cytotoxicity call is “inactive”.

In the case of `CN(C)CC(=O)N1[C@@H]2c3cccc(=O)n3C[C@H]1[C@H](CO)[C@H]2C(=O)NCc1ccccc1`, the cytotoxicity call is “inactive”.

Turning to `C[C@@H]1CN([C@H](C)CO)C(=O)c2cc(NS(=O)(=O)c3ccc(F)cc3)ccc2O[C@H]1CN(C)Cc1ccc(Cl)c(Cl)c1`, the cytotoxicity call was “active”.

Consider `CC(C)CC#Cc1ccc2c(c1)O[C@@H](CN(C)S(=O)(=O)c1cccc(F)c1)[C@@H](C)CN([C@@H](C)CO)S2(=O)=O`, for which the cytotoxicity call was “inactive”.

In the case of `COc1cccc(S(=O)(=O)N[C@@H]2C=C[C@@H](CC(=O)NC3CCC3)O[C@H]2CO)c1`, the cytotoxicity call was “inactive”.

Regarding `C[C@H]1CN([C@@H](C)CO)S(=O)(=O)c2ccc(C3=CCCCC3)cc2O[C@H]1CN(C)S(=O)(=O)c1cn(C)cn1`, the cytotoxicity call was “inactive”.

`Nc1ccc(CCNc2ncnc3c2ncn3[C@@H]2O[C@H](CO)[C@@H](O)[C@H]2O)cc1`: the cytotoxicity call is “inactive”.

With `C[C@H](CO)N1C[C@H](C)[C@@H](CN(C)Cc2ccc(-c3ccccc3)cc2)Oc2ccc(NS(=O)(=O)c3cccs3)cc2CC1=O`, the cytotoxicity call was “inactive”.

`C[C@@H]1CN([C@@H](C)CO)C(=O)c2cccc(NS(=O)(=O)c3cn(C)cn3)c2O[C@H]1CN(C)S(=O)(=O)c1ccc(Cl)cc1`: the cytotoxicity call was “inactive”.

For `C[C@@H]1CN([C@@H](C)CO)C(=O)c2cc(NS(=O)(=O)c3ccc(Cl)cc3)ccc2O[C@H]1CN(C)Cc1ccc(Oc2ccccc2)cc1`, the cytotoxicity call was “inactive”.

Take `O=C(C1=C[C@H](c2ccc(C(F)(F)F)cc2)C[C@H](OCc2ccc(CO)cc2)O1)N1CCN(Cc2ccc3c(c2)OCO3)CC1`: the cytotoxicity call is “inactive”.

Take `CCC(=O)Nc1ccc(C)c(C)c1`: the cytotoxicity call is “inactive”.

For `O=C(N[C@H](c1ccc(F)cc1)c1ccc2ccccc2n1)C1CCN(Cc2cccc(C(F)(F)F)c2)CC1`, the cytotoxicity call is “active”.

Turning to `COc1ccc(CN(C)C[C@@H]2OCCCC[C@@H](C)Oc3ccc(NC(=O)Nc4cccc5ccccc45)cc3C(=O)N([C@H](C)CO)C[C@@H]2C)cc1`, the cytotoxicity call was “inactive”.

As for `C[C@@H]1CN([C@H](C)CO)C(=O)Cc2cc(NC(=O)Cn3cnnn3)ccc2O[C@@H]1CN(C)Cc1ccccc1`, the cytotoxicity call is “inactive”.

For `COc1ccc(S(=O)(=O)Nc2ccc3c(c2)C(=O)N([C@H](C)CO)C[C@H](C)[C@H](CN(C)C(=O)Nc2ccccc2)OCCCC[C@H](C)O3)cc1`, the cytotoxicity call was “inactive”.

As to `Cc1ccc(S(=O)(=O)Nc2ccc3c(c2)C(=O)N([C@@H](C)CO)C[C@@H](C)[C@@H](CN(C)Cc2ccc(Cl)c(Cl)c2)O3)cc1`, the cytotoxicity call is “active”.

Regarding `CNC(=O)C[C@@H]1CC[C@@H]2[C@H](COC[C@H](O)CN2C(=O)c2ccccn2)O1`, the cytotoxicity call is “inactive”.

As for `C[C@H](CO)N1C[C@H](C)[C@H](CN(C)C(=O)Nc2ccc3c(c2)OCO3)Oc2c(NC(=O)Nc3ccc(C(F)(F)F)cc3)cccc2C1=O`, the cytotoxicity call is “inactive”.

With `C[C@H](CO)N1C[C@H](C)[C@@H](CN(C)S(=O)(=O)c2ccc(Oc3ccccc3)cc2)OCc2cnnn2CCCC1=O`, the cytotoxicity call was “inactive”.

On to `C[C@@H]1CN([C@@H](C)CO)C(=O)Cc2cc(NC(=O)Nc3ccc(C(F)(F)F)cc3)ccc2O[C@@H]1CN(C)Cc1ccc2c(c1)OCO2`, for which the cytotoxicity call is “active”.

For the molecule `NC(=O)NCC#Cc1ccc2c(c1)[C@]1(C(=O)N2)[C@H](c2ccc(OCCO)cc2)N2[C@H](c3ccccc3)[C@H](c3ccccc3)OC(=O)[C@H]2[C@@H]1C(N)=O`, the cytotoxicity call is “inactive”.

Consider `C[C@@H]1CN([C@H](C)CO)C(=O)c2c(c3ccccc3n2C)-c2ccccc2CO[C@H]1CN(C)Cc1cccc(C(F)(F)F)c1`, for which the cytotoxicity call is “inactive”.

As to `CCC(=O)OCC(=O)C1(OC(=O)CC)C(C)CC2C3CCC4=CC(=O)C=CC4(C)C3(Cl)C(O)CC21C` (configuration not stated), the cytotoxicity call was “inactive”.

As to `COc1ccc(CN(C)C[C@@H]2Oc3ccc(NS(=O)(=O)c4cn(C)cn4)cc3CC(=O)N([C@@H](C)CO)C[C@H]2C)cc1`, the cytotoxicity call is “inactive”.

As to `COc1cc2c(cc1O)CCN[C@]21CS[C@@H]2c3c(OC(C)=O)c(C)c4c(c3[C@H](COC1=O)N1[C@@H]2[C@H]2c3c(cc(C)c(OC)c3O)C[C@@H]([C@@H]1O)N2C)OCO4`, the cytotoxicity call was “active”.

As to `C[C@@H]1CN([C@H](C)CO)C(=O)CCCn2cc(nn2)CO[C@@H]1CN(C)S(=O)(=O)c1ccc2ccccc2c1`, the cytotoxicity call was “inactive”.

Take `C[C@H](CO)N1C[C@H](C)[C@H](CN(C)C(=O)Nc2ccc(F)cc2)OCCCC[C@H](C)Oc2ccc(NC(=O)Cc3ccccc3)cc2C1=O`: the cytotoxicity call was “inactive”.

For `C[C@H]1CN([C@@H](C)CO)S(=O)(=O)c2ccc(C#Cc3ccc(F)cc3)cc2O[C@@H]1CN(C)C(=O)c1ccccn1`, the cytotoxicity call is “inactive”.

Take `C[C@@H]1CN([C@@H](C)CO)C(=O)c2cc(NC(=O)NC3CCCCC3)ccc2O[C@@H](C)CCCCO[C@@H]1CN(C)Cc1ccc(C(F)(F)F)cc1`: the cytotoxicity call is “inactive”.

Turning to `COCC#Cc1ccc([C@H]2[C@H](CO)N3C(=O)CN(C(=O)CN4CCOCC4)C[C@@H]23)cc1`, the cytotoxicity call is “inactive”.

In the case of `C[C@H]1CCCCO[C@H](CN(C)S(=O)(=O)c2cn(C)cn2)[C@@H](C)CN([C@@H](C)CO)C(=O)c2cc(NC(=O)Nc3ccc(C(F)(F)F)cc3)ccc2O1`, the cytotoxicity call is “inactive”.

With `COc1ccc(CN(C)C[C@H]2OCCCC[C@H](C)Oc3ccc(NC(=O)Nc4ccccc4)cc3C(=O)N([C@@H](C)CO)C[C@@H]2C)cc1`, the cytotoxicity call is “inactive”.

For `CC(C)(C(=O)O)c1ccc(C(O)CCCN2CCC(C(O)(c3ccccc3)c3ccccc3)CC2)cc1.Cl` (configuration not stated), the cytotoxicity call is “inactive”.

In the case of `COc1ccc(NC(=O)Nc2ccc3c(c2)CC(=O)N([C@@H](C)CO)C[C@@H](C)[C@H](CN(C)Cc2ccc(C(F)(F)F)cc2)O3)cc1`, the cytotoxicity call was “inactive”.

Consider `Cc1ccc(S(=O)(=O)Nc2ccc3c(c2)C(=O)N([C@H](C)CO)C[C@@H](C)[C@H](CN(C)CC2CCCCC2)OCCCC[C@@H](C)O3)cc1`, for which the cytotoxicity call is “inactive”.
